In PubChem BioAssay (EPA / NIEHS):
Activity calls are given as the source filed them. The calls were made as follows: active = hit-call score of the fitted dose curve at least 0.9, where 1 is the maximum; inactive = score below 0.9.

How the values were obtained:
[1] = read-out: Human Leukocyte Antigen - DR isotype (HLADR), HLA-DRA (gene 3122); test: BSK_CASM3C_HLADR: BioMAP Diversity Plus: CASM3C Assay for Human Leukocyte Antigen - DR isotype (HLADR) Biomarker Activity (AID 2283043); details: primary human coronary artery smooth muscle cells; actives raise or lower the signal;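 also: cell-surface HLA-DR protein level quantified by ELISA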
[2] = read-out: Macrophage colony-stimulating factor (MCSF), CSF1 (gene 1435); test: BSK_CASM3C_MCSF: BioMAP Diversity Plus: CASM3C Assay for Macrophage colony-stimulating factor (MCSF) Biomarker Activity (AID 2283044); details: primary human coronary artery smooth muscle cells; actives raise or lower the signal;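 also: M-CSF protein amount quantified by ELISA after 24 h exposure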
[3] = read-out: Low-density lipoprotein receptor (LDLR), LDLR (gene 3949); test: BSK_CASM3C_LDLR: BioMAP Diversity Plus: CASM3C Assay for Low-density lipoprotein receptor (LDLR) Biomarker Activity (AID 2283045); details: primary human coronary artery smooth muscle cells; actives raise or lower the signal;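 also: LDLR protein level on the cell surface quantified by ELISA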
[4] = read-out: Monocyte Chemoattractant Protein-1 (MCP1), CCL2 (gene 6347); test: BSK_CASM3C_MCP1: BioMAP Diversity Plus: CASM3C Assay for Monocyte Chemoattractant Protein-1 (MCP1) Biomarker Activity (AID 2283046); details: primary human coronary artery smooth muscle cells; actives raise or lower the signal
[5] = BSK_CASM3C_Proliferation: Cell Proliferation Assessment in the BioMAP Diversity Plus: CASM3C Assay (AID 2283047); details: primary human coronary artery smooth muscle cells;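 also: sulforhodamine B total protein stain as relative cell number at 560 nm; sub-confluent cells exposed 48 h before staining; fitted both ways against DMSO so gain or loss of cell number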
[6] = read-out: Monokine induced gamma interferon (MIG), CXCL9 (gene 4283); test: BSK_CASM3C_MIG: BioMAP Diversity Plus: CASM3C Assay for Monokine induced gamma interferon (MIG) Biomarker Activity (AID 2283048); details: primary human coronary artery smooth muscle cells; actives raise or lower the signal;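 also: MIG protein level measured by ELISA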
[7] = read-out: serum amyloid A (SAA), SAA1 (gene 6288); test: BSK_CASM3C_SAA: BioMAP Diversity Plus: CASM3C Assay for serum amyloid A (SAA) Biomarker Activity (AID 2283049); details: primary human coronary artery smooth muscle cells; actives raise or lower the signal
[8] = BSK_CASM3C_SRB: Viability Assessment in the BioMAP Diversity Plus: CASM3C Assay (AID 2283050); details: primary human coronary artery smooth muscle cells;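 also: cells exposed to compound for 24 h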
[9] = read-out: Thrombomodulin, THBD (gene 7056); test: BSK_CASM3C_Thrombomodulin: BioMAP Diversity Plus: CASM3C Assay for Thrombomodulin Biomarker Activity (AID 2283051); details: primary human coronary artery smooth muscle cells; actives raise or lower the signal;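 also: thrombomodulin protein level measured by ELISA 24 h after dosing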
[10] = read-out: Tissue Factor, F3 (gene 2152); test: BSK_CASM3C_TissueFactor: BioMAP Diversity Plus: CASM3C Assay for Tissue Factor Biomarker Activity (AID 2283052); details: primary human coronary artery smooth muscle cells; actives raise or lower the signal;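 also: cell surface tissue factor protein level read by ELISA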
[11] = read-out: Interferon-gamma inducible Protein 10 (IP10), CXCL10 (gene 3627); test: BSK_hDFCGF_IP10: BioMAP Diversity Plus: hDFCGF Assay for Interferon-gamma inducible Protein 10 (IP10) Biomarker Activity (AID 2283053); details: primary human foreskin fibroblasts; actives raise or lower the signal
In short: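 ELISA read-out of IP-10 (CXCL10) from primary human skin fibroblasts, 24 h after compound addition. Gain or loss of signal versus DMSO baseline, bidirectional curve fitting.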

[12] = read-out: Urokinase-type plasminogen activator receptor (uPAR), PLAUR (gene 5329); test: BSK_CASM3C_uPAR: BioMAP Diversity Plus: CASM3C Assay for Urokinase-type plasminogen activator receptor (uPAR) Biomarker Activity (AID 2283054); details: primary human coronary artery smooth muscle cells; actives raise or lower the signal;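 also: cell-surface uPAR protein level quantified by ELISA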
[13] = read-out: Vascular cell adhesion molecule 1 (VCAM1), VCAM1 (gene 7412); test: BSK_CASM3C_VCAM1: BioMAP Diversity Plus: CASM3C Assay for Vascular cell adhesion molecule 1 (VCAM1) Biomarker Activity (AID 2283055); details: primary human coronary artery smooth muscle cells; actives raise or lower the signal;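 also: VCAM-1 protein level quantified by ELISA on the cells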
[14] = read-out: Collagen III, COL3A1 (gene 1281); test: BSK_hDFCGF_CollagenIII: BioMAP Diversity Plus: hDFCGF Assay for Collagen III Biomarker Activity (AID 2283056); details: primary human foreskin fibroblasts; actives raise or lower the signal
In short: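 Human foreskin fibroblast primary cultures sampled 24 h after dosing; Collagen III quantified by ELISA. Signal fitted bidirectionally against DMSO baseline.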

[15] = read-out: Epidermal growth factor receptor (EGFR), EGFR (gene 1956); test: BSK_hDFCGF_EGFR: BioMAP Diversity Plus: hDFCGF Assay for Epidermal growth factor receptor (EGFR) Biomarker Activity (AID 2283057); details: primary human foreskin fibroblasts; actives raise or lower the signal
In short: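 ELISA readout of EGFR on human dermal fibroblasts (primary foreskin cells), 24 h post-dosing; bidirectional curve fit vs DMSO baseline, gain or loss of signal scored.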

[16] = read-out: Interleukin-8 (IL8), CXCL8 (gene 3576); test: BSK_hDFCGF_IL8: BioMAP Diversity Plus: hDFCGF Assay for Interleukin-8 (IL8) Biomarker Activity (AID 2283058); details: primary human foreskin fibroblasts; actives raise or lower the signal
In short: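 Primary human foreskin fibroblasts (hDFCGF system) dosed with chemical; IL-8 measured by ELISA 24 hours later. Bidirectional curve fitting relative to DMSO baseline; cytotoxicity tracked in parallel cultures by SRB total protein staining.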

[17] = BSK_hDFCGF_Proliferation: Cell Proliferation Assessment in the BioMAP Diversity Plus: hDFCGF Assay (AID 2283059); details: primary human foreskin fibroblasts;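 also: curves fitted for both rise and fall of signal versus DMSO baseline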
In short: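 Steps: dose primary human dermal fibroblasts (foreskin); […] fix in 10% TCA; stain with 0.1% SRB; read 560 nm; fit gain or loss of signal against DMSO.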

[18] = BSK_hDFCGF_SRB: Viability Assessment in the BioMAP Diversity Plus: hDFCGF Assay (AID 2283061); details: primary human foreskin fibroblasts;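 also: cells exposed to compound for 24 h before the read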
In short: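 Human foreskin fibroblasts in 96-well plates were treated 24 h. Total protein was measured by 0.1% SRB staining after 10% TCA fixation, read at 560 nm. Data were fitted bidirectionally against DMSO.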

[19] = read-out: TIMP metallopeptidase inhibitor 1 (TIMP1), TIMP1 (gene 7076); test: BSK_hDFCGF_TIMP1: BioMAP Diversity Plus: hDFCGF Assay for TIMP metallopeptidase inhibitor 1 (TIMP1) Biomarker Activity (AID 2283062); details: primary human foreskin fibroblasts; actives raise or lower the signal
In short: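 Human foreskin fibroblast primary cultures dosed for 24 h; secreted/surface TIMP-1 quantified by ELISA. Bidirectional curve fitting against DMSO baseline; cytotoxicity tracked in parallel cultures by SRB total-protein staining.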

[20] = read-out: Monokine induced gamma interferon (MIG), CXCL9 (gene 4283); test: BSK_hDFCGF_MIG: BioMAP Diversity Plus: hDFCGF Assay for Monokine induced gamma interferon (MIG) Biomarker Activity (AID 2283063); details: primary human foreskin fibroblasts; actives raise or lower the signal
In short: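 MIG/CXCL9 measured by ELISA 24 h after dosing primary human skin fibroblasts. Activity fitted in both directions against DMSO controls. Cytotoxicity was checked in parallel cultures by SRB staining read at 560 nm.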

[21] = read-out: Matrix Metallopeptidase 1 (MMP1), MMP1 (gene 4312); test: BSK_hDFCGF_MMP1: BioMAP Diversity Plus: hDFCGF Assay for Matrix Metallopeptidase 1 (MMP1) Biomarker Activity (AID 2283064); details: primary human foreskin fibroblasts; actives raise or lower the signal
In short: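 MMP1 levels quantified by ELISA 24 h after dosing human dermal fibroblast cultures, with parallel SRB total-protein staining for overt cytotoxicity. Data fitted in both directions against DMSO baseline.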

[22] = read-out: Vascular cell adhesion molecule 1 (VCAM1), VCAM1 (gene 7412); test: BSK_hDFCGF_VCAM1: BioMAP Diversity Plus: hDFCGF Assay for Vascular cell adhesion molecule 1 (VCAM1) Biomarker Activity (AID 2283065); details: primary human foreskin fibroblasts; actives raise or lower the signal
In short: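 Human foreskin fibroblast primary cells dosed with chemical, VCAM-1 measured by ELISA at 24 h. Bidirectional curve fitting relative to DMSO as negative control/baseline.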

[23] = read-out: Plasminogen activator inhibitor-1 (PAI1), SERPINE1 (gene 5054); test: BSK_hDFCGF_PAI1: BioMAP Diversity Plus: hDFCGF Assay for Plasminogen activator inhibitor-1 (PAI1) Biomarker Activity (AID 2283066); details: primary human foreskin fibroblasts; actives raise or lower the signal
In short: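 ELISA readout of PAI-1 from primary human skin fibroblast cultures, 24 h after compound addition. Gain or loss of signal was fitted bidirectionally against DMSO baseline.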

[24] = read-out: Intercellular Adhesion Molecule 1 (ICAM1), ICAM1 (gene 3383); test: BSK_KF3CT_ICAM1: BioMAP Diversity Plus: KF3CT Assay for Intercellular Adhesion Molecule 1 (ICAM1) Biomarker Activity (AID 2283067); details: primary human keratinocytes with fibroblasts; actives raise or lower the signal
In short: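 Human keratinocyte–foreskin fibroblast co-culture was treated for 24 h. Cell-surface ICAM-1 was quantified by ELISA, fitted bidirectionally relative to DMSO. Cytotoxicity was checked in parallel cultures by SRB total-protein staining.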

[25] = read-out: Interferon-gamma inducible Protein 10 (IP10), CXCL10 (gene 3627); test: BSK_KF3CT_IP10: BioMAP Diversity Plus: KF3CT Assay for Interferon-gamma inducible Protein 10 (IP10) Biomarker Activity (AID 2283068); details: primary human keratinocytes with fibroblasts; actives raise or lower the signal
In short: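 KF3CT co-culture (keratinocytes + foreskin fibroblasts), 24 h compound, IP-10 by ELISA; bidirectional fit vs DMSO baseline.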

[26] = BSK_KF3CT_SRB: Viability Assessment in the BioMAP Diversity Plus: KF3CT Assay (AID 2283069); details: primary human keratinocytes with fibroblasts;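 also: total protein by sulforhodamine B staining as a cytotoxicity measure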
In short: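 Cytotoxicity was gauged by SRB staining (0.1% SRB, 10% TCA fixation, 560 nm) of parallel cultures at 24 h. The cells were primary human skin keratinocytes co-cultured with fibroblasts, and activity was fitted in both directions against DMSO.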

[27] = read-out: Interleukin-1 alpha (IL1a), IL1A (gene 3552); test: BSK_KF3CT_IL1a: BioMAP Diversity Plus: KF3CT Assay for Interleukin-1 alpha (IL1a) Biomarker Activity (AID 2283070); details: primary human keratinocytes with fibroblasts; actives raise or lower the signal
In short: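 IL-1a was detected by ELISA 24 h after chemical treatment of a co-culture of human skin keratinocytes and foreskin fibroblasts. Gain or loss of signal was fitted against the DMSO baseline.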

[28] = read-out: TIMP metallopeptidase inhibitor 2 (TIMP2), TIMP2 (gene 7077); test: BSK_KF3CT_TIMP2: BioMAP Diversity Plus: KF3CT Assay for TIMP metallopeptidase inhibitor 2 (TIMP2) Biomarker Activity (AID 2283071); details: primary human keratinocytes with fibroblasts; actives raise or lower the signal
In short: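 ELISA readout of TIMP-2 in keratinocyte plus foreskin fibroblast co-cultures (human skin primary cells), 24 h post-dose. Gain or loss of signal fitted relative to DMSO.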

[29] = read-out: C-C motif chemokine 2 (Homo sapiens) (UniProt P13500); test: BSK_KF3CT_MCP1: BioMAP Diversity Plus: KF3CT Assay for Monocyte Chemoattractant Protein 1 (MCP1/CCL2) Biomarker Activity (AID 2283073); details: primary human keratinocytes with fibroblasts; actives raise or lower the signal
In short: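 Human keratinocyte–foreskin fibroblast co-culture; MCP-1 measured by ELISA 24 h after dosing. Bidirectional fit vs DMSO; cytotoxicity tracked by SRB total protein in parallel cultures.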

[30] = read-out: Matrix Metallopeptidase 9 (MMP9), MMP9 (gene 4318); test: BSK_KF3CT_MMP9: BioMAP Diversity Plus: KF3CT Assay for Matrix Metallopeptidase 9 (MMP9) Biomarker Activity (AID 2283074); details: primary human keratinocytes with fibroblasts; actives raise or lower the signal
In short: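 MMP-9 quantified by ELISA after 24 h chemical treatment of primary human skin keratinocyte/fibroblast co-cultures; gain or loss fitted against DMSO, with parallel SRB staining (0.1% SRB, 560 nm) for overt cytotoxicity.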

Measured: outcome

CCCC[N+](CCCC)(CCCC)CCCC
inactive: all assays above
